According to PubChem BioAssay (NCATS):
Records with an inconclusive call do not appear. The source made the active and inactive calls. The call rests on the fitted dose curve; in most records, active means well fitted inhibition curve with a large enough effect; inconclusive means small, poorly fitted or top-dose-only effect; inactive means flat fitted curve, though single readings scatter.

Each molecule was assayed on CRL-7250 (assay: Cytotoxic Profiling of Annotated Libraries Using Quantitative High-Throughput Screening (AID 1296008; further: nearly all actives have a fitted effect of over 60% in size)). Details: Five cell lines viability, CellTiter-Glo ATP luminescence, 48-72 h; max response: stronger effect = lower value.
Method in brief: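 Cells exposed to compounds for 48 or 72 hr at 37 degrees Celsius. Viability read as ATP-coupled luminescence with CellTiter-Glo after 10 min at room temperature.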
On the % scale 0 is the no-effect control and ±100 the full control effect.

| SMILES | outcome | max response |
| --- | --- | --- |
| COc1ccc(-c2cnc3c(-c4cccc5ncccc45)cnn3c2)cc1 | inactive |  |
| C/C=C(\C)C(=O)OC1C[C@@]2(COC(C)=O)O[C@H]2/C=C\[C@@]2(C)O[C@@H]2[C@H]2OC(=O)C(COC(C)=O)=C12 (stereo partly drawn) |  | -2.2% (inactive) |
| COc1ccc(NC(=O)c2ccc(-c3ccc(C(=N)N)cc3C)cc2)cc1N1CCN(C)CC1 |  | 4.07% (inactive) |
| C=C1CCCC2(C)CCC(C(C)(C)OC3OC(C)C(O)C(O)C3OC(=O)/C(C)=C\C)CC12 (stereo not drawn) |  | 3.11% (inactive) |
| C=C(CCC1C(C)(O)CCC2C(C)(C)C(O)CCC12C)C(O)CO (stereo not drawn) |  | -26.3% (inactive) |
| O=C(Nc1ccccc1C(=O)Nc1ccc(CCO)cc1)c1ccc([N+](=O)[O-])cc1 |  | -0.113% (inactive) |
| O=C([C@@H](Cc1cccc(C(F)(F)F)c1)NS(=O)(=O)c1cc(F)c2c(c1)CCNC2)N1CCCC1 | inactive |  |
| COC(=O)c1ccc2c(c1)[nH]c1ncnc(NCCCN3CCCCC3)c12 |  | -8.38% (inactive) |
| CC[C@H](C)/C=C(C)/C=C/C1=CC2=C(Cl)C(=O)[C@](C)(O)[C@H](OC(C)=O)[C@H]2CO1 |  | -9.34% (inactive) |
| O=C(Nc1ccc(N(Cc2ccsc2)C(=O)Cn2nnc3ccccc32)cc1)C1CC1 |  | -5.74% (inactive) |
| C/C=C(/C)C(=O)OC1C=C2C3C(C)C(C)C(OC(=O)C(C)C(C)O)CC3(C)CCC2(C)C2(C)CC(OC(C)=O)C3C(C)(C)C(O)C(=O)CC3(C)C12 (stereo not drawn) |  | 0.415% (inactive) |
| CC(=O)NC[C@H]1CN(c2ccc(N3CCSCC3)c(F)c2)C(=O)O1 |  | 3.86% (inactive) |
| Cc1ccc(OC[C@H](O)[C@H](C)NC(C)C)c2c1CCC2 |  | -3.77% (inactive) |
| O=C(NCC1CCN(Cc2cccc(Cl)c2)CC1)[C@@H]1CCCN(c2ncnc3c2nc2n3CCCC2)C1 |  | 4.3% (inactive) |
| CNCCC(c1cccs1)c1ccc(O)c2ccccc12 (stereo not drawn) |  | 3.5% (inactive) |
| CCC/C=C/C(=O)O[C@H]1CC(C)(C)CC2[C@@]13[C@H](O)C[C@]1(C)[C@@]2(CCC2[C@@]4(C)CC[C@H](O[C@@H]5O[C@H](C(=O)O)[C@@H](O)[C@H](O[C@@H]6O[C@H](CO)[C@H](O)[C@H](O)[C@H]6O[C@@H]6O[C@@H](C)[C@H](O)[C@@H](O)[C@H]6O[C@@H]6OC[C@](O)(CO)[C@H]6O)[C@H]5O[C@@H]5O[C@H](CO)[C@H](O)[C@H](O)[C@H]5O)C(C)(C)C4CC[C@]21C)O[C@H]3O (stereo partly drawn) | inactive |  |
| C=C1CC2OC(=O)C(=C)C2C(O)/C=C(\C)CCC1O (stereo not drawn) |  | -0.668% (inactive) |
| C[C@@H](NC(=O)c1ccc(C#Cc2cccc(F)c2)cn1)C(C)(C)O |  | -12.8% (inactive) |
| CN(C)CCOc1cc(NS(=O)(=O)c2c(Cl)cc(C(F)(F)F)cc2Cl)ccc1Cl |  | 2.92% (inactive) |

| SMILES | outcome | max response |
| --- | --- | --- |
| CC(=O)O[C@@H]1CC[C@@]2(C)[C@H](CC[C@@H]3[C@@H]2C[C@H](OC(C)=O)[C@]2(C)[C@@H](C(C)=O)CC[C@@H]32)C1 |  | -9.5% (inactive) |
| CC1=C2C[C@@]3(C)C(CCC[C@@H]3C)C(O)C2OC1=O (stereo partly drawn) |  | 2.27% (inactive) |
| CNCCCC1(c2ccccc2)OC(C)(C)c2ccccc21 (stereo not drawn) |  | 3.46% (inactive) |
| O=S1(=O)CCN(Cc2cc(NCC3CCOCC3)c3[nH]c(-c4ccccc4)cc3c2)CC1 |  | -9.27% (inactive) |
| CCCNCCc1ccc(NS(=O)(=O)c2ccc(OC(F)(F)F)cc2)cc1 |  | -2.99% (inactive) |
| CC(=O)OCC(=O)[C@@]12O[C@@H]1C[C@H]1[C@@H]3CC=C4C[C@@H](O)CC[C@]4(C)[C@H]3CC[C@@]12C |  | 1.57% (inactive) |
| CC#CCn1c(N2CCCC(N)C2)nc2c1c(=O)n(Cc1nc(C)c3ccccc3n1)c(=O)n2C (stereo not drawn) |  | 0.556% (inactive) |
| COc1ccc2c(NC(=O)Nc3cccc(C(F)(F)F)n3)ccnc2c1 |  | -17.8% (inactive) |
| CC(C)(C)c1ccc(C(=O)Nc2cn3cc(-n4ccnc4)ccc3n2)cc1 | inactive |  |
| CCOC(=O)N1CCC(N2CCC[C@@H](NC(=O)c3ccccc3C)C2)CC1 |  | -6.33% (inactive) |
| Cc1nc(C(=O)N2CCC[C@H]2Cc2nnc(-c3ccccc3)o2)c(-c2ccccc2F)s1 | inactive |  |
| CC(=O)c1c(C)cc2cccc(O)c2c1O[C@@H]1O[C@H](CO)[C@@H](O)[C@H](O)[C@H]1O |  | -1.95% (inactive) |
| CCCn1cc2c(nc(NC(=O)Nc3ccc(OC)cc3)n3nc(-c4ccco4)nc23)n1 |  | 4.71% (inactive) |
| O=C(O)c1cc(N(Cc2ccc(C3CCCCC3)cc2)C(=O)c2ccc(Oc3ccccc3)cc2)ccc1O |  | -16.9% (inactive) |
| COc1cc2nc(N3CCN(C(=O)COc4c(OC)cccc4C(C)C)CC3)nc(N)c2cc1OC |  | 1.78% (inactive) |
| CC(=O)C=C=C1C(C)(C)CC(O)CC1(C)O[C@@H]1O[C@H](CO[C@H]2OC[C@](O)(CO)[C@H]2O)[C@@H](O)[C@H](O)[C@H]1O (stereo partly drawn) |  | -2.66% (inactive) |
| Cc1cc(C)c(-n2cc(C)c3c(Cl)nc(C)nc32)c(C)c1 |  | -11.1% (inactive) |
| O=[N+]([O-])c1ccc(Oc2ccc3c(c2)CCC(c2ccccc2)O3)nc1 (stereo not drawn) | inactive |  |
| CC1(C)CC[C@]2(C(=O)O)[C@H](O)C[C@]3(C)C(=CCC4[C@@]5(C)CC[C@H](O[C@@H]6O[C@H](CO[C@@H]7OC[C@H](O)[C@H](O)[C@H]7O[C@@H]7OC[C@H](O)[C@H](O)[C@H]7O)[C@@H](O)[C@H](O)[C@H]6O)C(C)(C)C5CC[C@]43C)[C@@H]2C1 (stereo partly drawn) | inactive |  |
